Hits are enriched below; roughly 2.5% of the tested compounds scored in any of these assays.
Cruzain noTriton: qHTS Assay for Promiscuous and Specific Inhibitors of Cruzain (without detergent); Cruzipain (Trypanosoma cruzi), P25779; purified cruzain, Z-FR-AMC fluorescence, no detergent; Potency, µM, most hits filed as inhibitors; 200,000 compounds, 2.3% hits; AID 1476, 2009; further: nearly all actives have a fitted effect of over 40% in size
Target sequence (P25779 123-467 limits assumed): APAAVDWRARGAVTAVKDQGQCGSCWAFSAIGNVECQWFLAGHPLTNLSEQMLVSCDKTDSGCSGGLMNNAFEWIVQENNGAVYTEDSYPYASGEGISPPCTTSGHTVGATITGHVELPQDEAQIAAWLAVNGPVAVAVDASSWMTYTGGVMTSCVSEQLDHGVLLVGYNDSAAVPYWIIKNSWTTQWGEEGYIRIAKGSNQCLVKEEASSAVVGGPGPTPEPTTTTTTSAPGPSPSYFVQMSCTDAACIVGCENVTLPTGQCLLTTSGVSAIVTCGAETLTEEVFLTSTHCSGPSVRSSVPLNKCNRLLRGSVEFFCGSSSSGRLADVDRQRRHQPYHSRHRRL
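Purified cruzain at 1.5 nM, pre-incubated 15 min with compound at room temperature in 100 mM sodium acetate pH 5.5, 5 mM DTT, 0.00005% Triton X-100. Reaction started with 2 uM Z-FR-AMC; AMC fluorescence increase over 60 s gives rate.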
Cruzain inh Det: qHTS Assay for Promiscuous and Specific Inhibitors of Cruzain (with detergent); 200,000 compounds, 0.43% hits; Potency, µM, usual class: inhibitors; purified cruzain, Z-FR-AMC fluorescence, 0.01% Triton; Cruzipain (Trypanosoma cruzi), P25779; AID 1478, 2009; further: nearly all actives have a fitted effect of over 40% in size
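Cruzain (1.5 nM) preincubated 15 min at RT with compound in 100 mM sodium acetate pH 5.5, 5 mM DTT, 0.01% Triton X-100. Reaction started with 2 uM Z-FR-AMC; AMC fluorescence (ex 360/em 450 nm) change over 60 s gave rate.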
Of the large screens only hits and unclear results are named; the others gave an inactive call. The call rests on the fitted dose curve; in most records, active means well fitted curve in the direction sought with a large enough effect; inconclusive means small, poorly fitted or top-dose-only effect, or another doubt; inactive means no such curve, though single readings can be large; an effect the other way counts as inactive or inconclusive.

Cc1cccc(NC(=S)N(Cc2cccs2)Cc2cc3cc(C)ccc3[nH]c2=O)c1	Cruzain noTriton inconclusive
CCn1nc([N+](=O)[O-])c(C(C#N)c2nc3cc(C(F)(F)F)ccc3s2)c(Cl)c1=O (stereo unspecified)	Cruzain noTriton inconclusive, Cruzain inh Det 22µM
CN(Cc1ccccc1)c1ccc(-c2nc(-c3cccnc3)no2)cc1[N+](=O)[O-]	Cruzain noTriton 25µM
CS(=O)(=O)c1ccc2nc(NC(=O)Nc3ccc(Cl)c(Cl)c3)sc2c1	Cruzain noTriton 10µM
O=C(Cn1cnc2sc(-c3ccccc3)cc2c1=O)NCc1ccccc1	Cruzain noTriton 16µM
CN(C)CS/C(N)=N/[C@H](O)C(Cl)(Cl)Cl	none
COc1ccc(-n2nc3ccc(NC(=O)c4c(OC)cccc4OC)cc3n2)cc1	none
COc1cc2oc(=O)cc(-c3ccc(-c4sccc4C=O)cc3)c2c(OC)c1OC	none
O=C(O)C[C@H](Cc1ccc2c(c1)OCO2)C(=O)O	none
Cc1cc(Cl)ccc1OCC(=O)N(Cc1ccc(N(C)C)cc1)CC1CCCO1 (stereo unspecified)	none
Cc1oc2ccc(O)c(CN3CCN(Cc4ccccc4)CC3)c2c1C(=O)Nc1cccc(Cl)c1C	none
O=C(Nc1c(C(=O)Nc2ccc(F)cc2)oc2ccccc12)c1cc2ccccc2o1	Cruzain noTriton 12.6µM
CC(Cl)CCl (stereo unspecified)	none
O=C(CSCc1ccc(F)cc1)N1CCc2c([nH]c3ccccc23)C1c1ccccc1 (stereo unspecified)	none
CC1CCc2nc3ncn(Cc4cccc(F)c4)c(=O)c3cc2C1 (stereo unspecified)	none
CC(=O)Nc1nnc(SCC(=O)c2ccc3c(c2)Cc2ccccc2-3)s1	none
Cc1ccc(NC(=O)C2CCN(S(=O)(=O)c3ccc4[nH]c5c(c4c3)CCCCC5)CC2)cc1	Cruzain noTriton 12.6µM
CC(C)[C@]1(Cl)CC[C@@H]2[C@]3(C)CCC[C@@](C)(C(=O)O)[C@H]3C[C@H](Cl)[C@@]2(Cl)[C@H]1Cl	none
Cc1cccc(NC(=O)CN2C(=O)N/C(=C/c3ccc(C)s3)C2=O)c1	Cruzain noTriton 4µM
COc1ccc(C(=O)c2sc(Nc3ccccc3)c(C(=O)Nc3ccc(OC)c(OC)c3)c2N)cc1	none
CCOc1cc(N(CC)CC)ccc1/C=C(/C#N)c1nc2ccccc2[nH]1	Cruzain noTriton 32µM
CCC(=O)Nc1nnc(SCC(=O)N2c3ccccc3CC2C)s1 (stereo unspecified)	Cruzain noTriton 13µM, Cruzain inh Det 3.5µM
Cc1ccc(-n2nc3ccc(NC(=O)/C=C/c4ccco4)cc3n2)cc1	Cruzain noTriton 15.8µM
CCc1ccccc1NC(=O)c1cc(S(=O)(=O)N2CCCc3ccccc32)ccc1F	none
CN(Cc1ccccc1)c1ccc(-c2nc(-c3ccncc3)no2)cc1[N+](=O)[O-]	none
O=C(COC(=O)[C@H](Cc1ccccc1)NC(=O)c1ccco1)NC(c1ccccc1)c1ccccc1	none
CC1=NN(C(N)=S)C(=O)C1N=Nc1ccccc1C (stereo unspecified)	Cruzain noTriton 25µM, Cruzain inh Det inconclusive
C[C@@H]1CC2C3CCC4=CC(=O)C=CC4(C)[C@@]3(F)[C@@H](O)CC2(C)[C@@]1(O)C(=O)CO (stereo partly specified)	none
CC(C)CS(=O)(=O)c1oc(-c2ccc(F)cc2)nc1S(=O)(=O)c1ccccc1	none
CC(C)c1cnc2c(c1SCC(=O)Nc1ccc(C(N)=O)cc1)c(=O)n(C)c(=O)n2C	none
Nc1c(S(=O)(=O)O)cc(S(=O)(=O)O)c2ccc(N=Nc3ccccc3)c(O)c12	none
COc1ccc(Cn2c(O)c(C=Nc3ccc(C)cc3)c3ccccc3c2=O)cc1	Cruzain noTriton 12.6µM
Cc1cc(N=Cc2c(O)n(-c3cccc(Cl)c3)c(=O)c3ccccc23)no1	none
O=[N+]([O-])c1ccccc1-c1ccc(/C=N/n2cnnc2)o1	none
Cc1ccn2cc(CCNS(=O)(=O)c3ccc4c(c3)OCCO4)nc2c1	none
CC(=O)Nc1ccc(C2=NN(Cc3nnc(-c4ccccc4)o3)C(=O)SC2)cc1	Cruzain noTriton inconclusive
Cc1ccc(NC(=S)NC(NC(=O)C(C)(C)C)C(Cl)(Cl)Cl)c(C)c1 (stereo unspecified)	none
COc1cc2c(cc1OC)C(C(C(=O)N(CCc1ccc(OC)c(OC)c1OC)CCc1ccc(OC)c(OC)c1OC)c1ccccc1)=NCC2 (stereo unspecified)	Cruzain noTriton inconclusive
Cc1ccc(C2CC(=O)Oc3c(C(C)C)ccc(C)c32)cc1 (stereo unspecified)	none
Cc1cc(NC(=O)CN(C)S(=O)(=O)c2ccc3c(c2)CCC(=O)N3)ccc1Br	none
Cc1ccc(CNc2ncnc3c2cnn3-c2ccccc2)cc1	Cruzain noTriton 25µM
Cc1cc2oc(=O)cc(-c3ccccc3)c2c(C)c1-c1ccc(N(C)C)cc1	Cruzain noTriton 14µM
COC(=O)CSc1nnc(NC(=O)/C=C\c2ccc3c(c2)OCO3)s1	none
CN(C)c1ncc2nc(-c3cc(F)cc(F)c3)c(=O)n(C)c2n1	Cruzain noTriton 20µM
C/C=C/C=C/C=O	none
Cc1ccc(NS(=O)(=O)c2cc(NC(=O)c3cc4c(s3)CCCC4)ccc2C)c(C)c1	Cruzain noTriton 31.6µM
CC1Cc2ccccc2N1C(=O)CSc1nnc(NC(=O)Cc2cccs2)s1 (stereo unspecified)	Cruzain noTriton 25µM, Cruzain inh Det 16µM
COc1ccc(C)cc1N(C(=O)c1cccc(F)c1)c1nc2ccccc2s1	Cruzain noTriton inconclusive
CCc1cccc(C)c1NC(=O)CN1CCCN(Cc2ccccc2Cl)S1(=O)=O	none
Cc1ccc(NC(=O)Cn2c(=O)n(Cc3ccccc3)c(=O)c3c2c2cc(C)ccc2n3C)cc1	none
CCOC(=O)c1sc(NC(=O)c2c(-c3ccccc3)c(-c3ccccc3)nn(C)c2=O)nc1C	Cruzain noTriton inconclusive
O=C(NNC(=O)c1cc2cc3ccccc3nc2s1)c1ccc(F)cc1	Cruzain noTriton 10µM, Cruzain inh Det inconclusive
CS(=O)(=O)c1ccc2nc(NC(=O)Nc3cccc(Cl)c3)sc2c1	Cruzain noTriton inconclusive
O=C1CCC/C(=N/NC(=O)c2ccc(CN3c4cccc5cccc(c45)S3(=O)=O)cc2)C1	none
Cc1ccc(NC(=O)C(Cc2ccccc2)NS(=O)(=O)c2cccs2)cc1Cl (stereo unspecified)	Cruzain noTriton 13µM
Cc1nc2nncn2c(NCc2ccc(Cl)cc2)c1C	none
CCc1cc(=O)oc2c(CN3CCCC3)c(O)c(Cl)cc12	Cruzain noTriton inconclusive, Cruzain inh Det 28µM
O=C(O)c1ccc(COc2ccc3c4c(c(=O)oc3c2)CCC4)o1	none
Cc1ccc(CNC(=O)C2CCN(S(=O)(=O)c3c(C)noc3/C=C/c3cccs3)CC2)cc1	none
COc1ccc(Nc2sc(C(=O)c3ccc(Cl)cc3)c(N)c2C(=O)Nc2ccccc2OC)cc1	Cruzain noTriton 4µM
COc1ccc(-c2ccc(NS(=O)(=O)c3ccc(OC)c(OC)c3)cc2)nn1	none
CCCCOc1ccc(C(=O)NCc2cn3cccc(C)c3n2)cc1	none
